Experimental data from PubChem BioAssay (NCI).
About 79,000 compounds went through this panel and 15% of them were active in at least one assay; those are over-represented in the sample as a whole. The source made the active and inactive calls. Rule as the data show it: active = growth inhibition above about 70%; inactive = the rest.

Legend:
[1] = NCI Yeast Anticancer Drug Screen. Data for the rad50 strain (AID 155);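 also: 0% = growth of vehicle-only cultures of the same strain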; conditions: S. cerevisiae rad50 strain growth inhibition, stronger effect = higher value
Summary of the method: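 Yeast carrying a defined DNA repair defect were exposed to test compounds, and growth was compared with vehicle-treated controls to give percent inhibition.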

[2] = NCI Yeast Anticancer Drug Screen. Data for the mec2-1 strain (AID 157); conditions: S. cerevisiae mec2-1 strain, stronger effect = higher value
Summary of the method: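 Yeast mec2-1 mutant treated with compound. Readout: growth inhibition vs vehicle controls.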

[3] = NCI Yeast Anticancer Drug Screen. Data for the sgs1 mgt1 strain (AID 161);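 also: 0% = growth of cultures given vehicle only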; conditions: S. cerevisiae sgs1 mgt1 strain, stronger effect = higher value
Summary of the method: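 Genetically altered yeast, compound exposure, growth inhibition relative to vehicle.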

[4] = NCI Yeast Anticancer Drug Screen. Data for the cln2 rad14 strain (AID 165);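 also: 0% = growth equal to vehicle treated cultures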; conditions: S. cerevisiae cln2 rad14 strain, stronger effect = higher value
Summary of the method: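 cln2 rad14 yeast strain; compound exposure; growth inhibition read vs vehicle controls.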

[5] = NCI Yeast Anticancer Drug Screen. Data for the mlh1 rad18 strain (AID 175); conditions: S. cerevisiae mlh1 rad18 strain growth inhibition, stronger effect = higher value
Summary of the method: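 Yeast w/ defined DNA-repair lesions; compound exposure; growth vs vehicle controls → % inhibition.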

[6] = NCI Yeast Anticancer Drug Screen. Data for the bub3 strain (AID 167); conditions: S. cerevisiae bub3 mutant strain, stronger effect = higher value
Summary of the method: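 Compounds were applied to a genetically altered yeast strain carrying a cell-cycle control defect. Growth inhibition was scored against vehicle-treated controls.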

[7] = at 5.0 µM (retest, dose inferred, filed as 0.5)
[8] = at 50.0 µM (retest, dose inferred, filed as 5.0)

Measured: growth inhibition

Cc1cccc2c(CBr)cc(=O)[nH]c12
active: [1]; [8] 91% | [1]; at 50.0 µM 86.8% | [2]; [8] 98% | [2]; at 50.0 µM 90.1% | [3]; [8] 92% | [3]; at 50.0 µM 84.3% | [4]; at 50.0 µM 91.5% | [5]; [8] 97% | [5]; at 50.0 µM 95.7%
inactive: [1]; [7] 7% | [2]; [7] 15% | [3]; [7] 13% | [4]; [7] 4% | [4]; [8] 61% | [5]; [7] 35%

CCOCCOC(=O)c1cc([N+](=O)[O-])cc([N+](=O)[O-])c1
active: [1]; [8] 94% | [2]; [8] 98% | [3]; [8] 93% | [5]; [8] 98% | [5]; at 50.0 µM 95.9%
inactive: [1]; [7] -4% | [1]; at 50.0 µM 60.2% | [2]; [7] -5% | [2]; at 50.0 µM 66.3% | [3]; [7] -3% | [3]; at 50.0 µM 53.8% | [4]; [7] -3% | [4]; [8] 41% | [4]; at 50.0 µM -1.5% | [5]; [7] 2%

Fc1cccc(CSc2ncnc3c2ncn3C2CCCS2)c1 (stereo not drawn)
inactive: [1]; [7] 4% | [2]; [7] 1% | [3]; [7] 6% | [4]; [7] 26% | [5]; [7] 3%
active: [1]; [8] 70% | [1]; at 50.0 µM 84.9% | [2]; [8] 87% | [2]; at 50.0 µM 90% | [3]; [8] 92% | [3]; at 50.0 µM 93.3% | [4]; [8] 87% | [4]; at 50.0 µM 82% | [5]; [8] 88% | [5]; at 50.0 µM 92.5%

Nc1ccc2c(SCC(=O)Nc3ccccc3-c3ccccc3NC(=O)CSc3c4ccccc4nc4cc(N)ccc34)c3ccccc3nc2c1
inactive: [1]; [7] 25% | [2]; [7] 24% | [3]; [7] 33% | [4]; [7] 17% | [6]; [7] 27% | [5]; [7] 11%
active: [1]; [8] 97% | [1]; at 50.0 µM 90% | [2]; [8] 98% | [2]; at 50.0 µM 92.5% | [3]; [8] 97% | [3]; at 50.0 µM 91.2% | [4]; [8] 97% | [4]; at 50.0 µM 78.8% | [6]; [8] 97% | [6]; at 50.0 µM 90.5% | [5]; [8] 96% | [5]; at 50.0 µM 87.5%

COC1=C(C)C(=O)C2=C(C1=O)C1C3CC4=C(C(=O)C(OC)=C(C)C4=O)C(CNC(=O)C(C)=O)N3C(C#N)C(C2)N1C (stereo not drawn)
inactive: [2]; [7] 53% | [3]; [7] 35% | [5]; [7] 51%
active: [1]; [7] 78% | [1]; [8] 98% | [1]; at 50.0 µM 90.2% | [2]; [8] 99% | [2]; at 50.0 µM 92% | [3]; [8] 99% | [3]; at 50.0 µM 91.7% | [4]; [7] 88% | [4]; [8] 96% | [4]; at 50.0 µM 89.6% | [5]; [8] 99% | [5]; at 50.0 µM 88.3%

COC(=O)CCC(NC(=S)N/N=C(\C)c1cnc2ccccc2n1)C(=O)OC (stereo not drawn)
inactive: [1]; [7] 12% | [1]; [8] 12% | [1]; at 50.0 µM 34.1% | [2]; [7] 1% | [2]; [8] 1% | [2]; at 50.0 µM 16.2% | [3]; [7] -5% | [3]; [8] -5% | [3]; at 50.0 µM 67.1% | [4]; [7] 10% | [4]; [8] 10% | [4]; at 50.0 µM 11.1% | [5]; [7] 15% | [5]; [8] 15% | [5]; at 50.0 µM 31.4%

Oc1ccc(O)c2c1CC=C(Cl)C2
active: [4]; [8] 86% | [5]; [8] 75%
inactive: [1]; [7] 10% | [1]; [8] 48% | [1]; at 50.0 µM 52.4% | [2]; [7] 12% | [2]; [8] 57% | [2]; at 50.0 µM 52.9% | [3]; [7] 13% | [3]; [8] 55% | [3]; at 50.0 µM 33% | [4]; [7] -1% | [4]; at 50.0 µM 24.9% | [5]; [7] 17% | [5]; at 50.0 µM 59.8%

OC1CN(C2CCCCC2)CC1C1(O)CCN(C2CCCCC2)C1 (stereo not drawn)
inactive: [1]; [7] 0% | [1]; [8] 6% | [1]; at 50.0 µM 20.1% | [2]; [7] 1% | [2]; [8] 5% | [2]; at 50.0 µM -2.75% | [4]; [7] 4% | [4]; [8] 10% | [4]; at 50.0 µM 65.7% | [6]; [7] 1% | [6]; [8] 15% | [6]; at 50.0 µM -5.85% | [5]; [7] 3% | [5]; [8] 10% | [5]; at 50.0 µM 20.2%

CC(=O)Oc1cc2c(=O)oc3c(OC(C)=O)c(OC(C)=O)c(OC(C)=O)c4c(=O)oc(c1OC(C)=O)c2c34
active: [1]; at 50.0 µM 89.5% | [2]; at 50.0 µM 76.6% | [3]; at 50.0 µM 87.2% | [4]; at 50.0 µM 73.8% | [5]; at 50.0 µM 88.2%
inactive: [1]; [7] 40% | [1]; [8] 58% | [2]; [7] 41% | [2]; [8] 48% | [3]; [7] 37% | [3]; [8] 61% | [4]; [7] 20% | [4]; [8] 40% | [5]; [7] 39% | [5]; [8] 45%

Cc1c(C(=O)N(CCO)CCO)[n+](=O)c2ccccc2n1[O-]
inactive: [1]; [7] 5% | [1]; [8] 3% | [1]; at 50.0 µM 28.9% | [2]; [7] 13% | [2]; [8] 7% | [2]; at 50.0 µM -5.35% | [3]; [7] 38% | [3]; [8] 18% | [3]; at 50.0 µM 14.7% | [4]; [7] 1% | [4]; [8] 2% | [4]; at 50.0 µM 39% | [6]; [7] 3% | [6]; [8] 26% | [6]; at 50.0 µM -5.1% | [5]; [7] 31% | [5]; [8] 13% | [5]; at 50.0 µM 65.7%

O=C(CSc1nccc(=O)[nH]1)c1ccccc1
active: [1]; at 50.0 µM 89.4% | [2]; at 50.0 µM 81.7% | [6]; at 50.0 µM 86%
inactive: [1]; [7] 2% | [1]; [8] 24% | [2]; [7] 1% | [2]; [8] 38% | [3]; [7] 5% | [3]; [8] 7% | [3]; at 50.0 µM 60.1% | [4]; [7] -5% | [4]; [8] 4% | [4]; at 50.0 µM 32.4% | [6]; [7] -2% | [6]; [8] 40% | [5]; [7] 4% | [5]; [8] 52% | [5]; at 50.0 µM 40.8%

COc1ccc(/C(O)=C/c2nc3ccc([N+](=O)[O-])cc3[nH]c2=O)cc1
active: [1]; [8] 70% | [1]; at 50.0 µM 78.9% | [3]; at 50.0 µM 92.6% | [4]; [8] 77% | [4]; at 50.0 µM 80.7% | [5]; at 50.0 µM 90.8%
inactive: [1]; [7] 12% | [2]; [7] 1% | [2]; [8] 57% | [2]; at 50.0 µM 49.5% | [3]; [7] -2% | [3]; [8] 67% | [4]; [7] 3% | [6]; [7] 2% | [6]; [8] 46% | [6]; at 50.0 µM 26.9% | [5]; [7] 2% | [5]; [8] 68%

Cc1nn(C(=O)c2ccncc2)c(C)c1N=Nc1ccccc1[N+](=O)[O-]
inactive: [1]; [7] 49% | [1]; at 50.0 µM 61.3% | [2]; [7] 11% | [2]; at 50.0 µM 20.6% | [3]; [7] 11% | [4]; [7] 21% | [4]; [8] 6% | [4]; at 50.0 µM -3.25% | [6]; [7] -1% | [6]; [8] 14% | [6]; at 50.0 µM 2.4% | [5]; [7] 4% | [5]; at 50.0 µM 26.1%
active: [1]; [8] 96% | [2]; [8] 93% | [3]; [8] 90% | [3]; at 50.0 µM 84.8% | [5]; [8] 94%

O=C(CCl)[O][Bi]([O]C(=O)CCl)([c]1ccccc1)([c]1ccccc1)[c]1ccccc1
active: [3]; [8] 83% | [6]; [8] 85% | [5]; [8] 71%
inactive: [1]; [7] 10% | [1]; [8] 51% | [1]; at 50.0 µM 13% | [2]; [7] 11% | [2]; [8] 58% | [2]; at 50.0 µM 15.7% | [3]; [7] 32% | [3]; at 50.0 µM -8.4% | [4]; [7] 26% | [4]; [8] 59% | [4]; at 50.0 µM 5.75% | [6]; [7] 31% | [6]; at 50.0 µM 10.2% | [5]; [7] 17% | [5]; at 50.0 µM 23.1%

CN(C)C1CCC2C3CCC4=CC(=O)CCC4(C)C3CCC21C (stereo not drawn)
inactive: [1]; [7] 2% | [1]; [8] 28% | [2]; [7] 17% | [2]; [8] 21% | [2]; at 50.0 µM 48% | [3]; [7] 8% | [3]; [8] 39% | [3]; at 50.0 µM 69.5% | [4]; [8] 55% | [4]; at 50.0 µM 47.1% | [6]; [7] 2% | [6]; [8] -63% | [6]; at 50.0 µM 40% | [5]; [7] 2% | [5]; [8] 35% | [5]; at 50.0 µM 51.7%
active: [1]; at 50.0 µM 77.1%

COc1cc(-c2nn3c(=O)n(-c4ccc(Cl)cc4)c(=O)nc3s2)cc(OC)c1OC
inactive: [1]; [7] 6% | [1]; [8] -2% | [1]; at 50.0 µM 30.8% | [2]; [7] 0% | [2]; [8] 18% | [2]; at 50.0 µM -0.6% | [3]; [7] 1% | [3]; [8] 4% | [3]; at 50.0 µM 20.9% | [4]; [7] 7% | [4]; [8] -7% | [4]; at 50.0 µM 24% | [6]; [7] 1% | [6]; [8] 17% | [6]; at 50.0 µM 3.3% | [5]; [7] -2% | [5]; [8] 3% | [5]; at 50.0 µM 2.35%
